In PubChem BioAssay (Tox21):
Records with an inconclusive call do not appear. Values without a mark were called inactive. Calls come from the whole dose curve; as a rule, active = well fitted inhibition curve with a large enough effect in the signal ratio in the repeat runs (not every such curve was filed as active); inconclusive = weak or mixed curves, or effect the other way; inactive = no such curve, though single readings can be large or run the other way; the % refers to the signal ratio.

molecular target: Vitamin D3 receptor (Homo sapiens) (UniProt P11473); test: qHTS assay to identify small molecule antagonists of the vitamin D receptor (VDR) signaling pathway (AID 743223); settings: VDR-UAS-bla HEK293T, beta-lactamase FRET ratio, 16 h; series mostly up to 61 µM; activity change, negative = inhibition: at the top concentration
Text: U.S. Tox21 Program National Center for Advancing Translational Sciences [NCATS] NIH Chemical Genomics Center [NCGC] U.S. Environmental Protection Agency [EPA] National Institutes of Environmental Health Sciences [NIEHS] National Toxicology Program [NTP] U.S. Food and Drug Administration [FDA] Tox21 Assay Overview: The vitamin D receptor (VDR), a member of nuclear hormone receptor superfamily, plays a critical role in calcium homeostasis and bone metabolism. It is also involved in cell differentiation and growth, and thrombogenicity.
Tox21 Assay Protocol Summary: VDR-bla cells were dispensed at 2,000 cells/5 uL of assay medium per well into black wall/clear-bottom 1536-well plates using a Multidrop Combi (Thermo Fisher Scientific, Waltham, MA) dispenser. After the assay plates were incubated at a 37C and 5% CO2 for 4 h, 23 nL of compounds dissolved in DMSO, positive controls or DMSO only was transferred to the assay plate by a Pintool station (Kalypsys, San Diego, CA), followed by addition of 1 uL of 1alpha, 25-Dihydroxy Vitamin D3 (3 nM, final concentration in the wells) using a Bioraptr Flying Reagent Dispenser (FRD) workstation (Beckman Coulter, Indianapolis, IN). The plates were incubated at 37C and 5% CO2 for 16 h, and then 1 uL of LiveBLAzerTM B/G FRET substrate was added using a Bioraptr FRD. The plates were incubated at room temperature for 2 h and fluorescence intensity was measured by an Envision plate reader (PerkinElmer, Shelton, CT).
% is set by controls: 0 for no effect and ±100 for the full control effect.

Sequence of Vitamin D3 receptor (Homo sapiens) (P11473 whole entry, looked up): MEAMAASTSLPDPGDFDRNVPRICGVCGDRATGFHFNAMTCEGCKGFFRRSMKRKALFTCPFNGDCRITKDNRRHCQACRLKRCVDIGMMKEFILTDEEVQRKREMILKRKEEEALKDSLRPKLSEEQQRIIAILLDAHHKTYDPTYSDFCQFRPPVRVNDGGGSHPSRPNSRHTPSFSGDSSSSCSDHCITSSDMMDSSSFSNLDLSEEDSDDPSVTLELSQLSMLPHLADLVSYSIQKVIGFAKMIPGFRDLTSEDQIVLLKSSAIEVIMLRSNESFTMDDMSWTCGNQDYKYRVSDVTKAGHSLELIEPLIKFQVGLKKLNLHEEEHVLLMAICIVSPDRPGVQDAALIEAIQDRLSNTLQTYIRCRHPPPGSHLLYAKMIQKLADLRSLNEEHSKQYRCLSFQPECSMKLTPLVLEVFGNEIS

Row | Structure (SMILES) | activity change, negative = inhibition
1 | CCCCCCCCCCCCCCCCCCN(C)C | 1.24%
2 | C=C[C@@H](C)CCC=C(C)C | 7.26%
3 | Nc1nc(=O)n([C@@H]2O[C@H](CO)[C@@H](O)[C@@H]2F)cc1I | -3.86%
4 | CC(C)CCC(=O)CCC(C)C | -19.4%
5 | CC(C)CCO | -5.35%
6 | CN(C1CCCCC1)S(=O)(=O)c1ccccc1N | -8.51%
7 | Nc1ccc(/C=C/c2ccc(N)cc2S(=O)(=O)O)c(S(=O)(=O)O)c1 | 0.787% [at 0.628 µM]
8 | CC(C)=CC(C)(C)C | 27.2%
9 | CN(C)CCOCCN(C)CCO | -2.08%
10 | CC(=O)Nc1ccc(C)cc1 | -2%
11 | CCCCCCCCCCCCCCCCI | 0.761% [at 28.5 µM]
12 | CC(CC(=O)O)CC(C)(C)C (stereo not given) | -5.57%
13 | CO[Si](CCCCl)(OC)OC | 1.11%
14 | CCCCCCCCCCCCOC(C)=O | 11.3%
15 | CCCC(C)CC (stereo not given) | -1.45%
16 | O=C(CN1CCN(Cc2ccc3c(c2)OCO3)CC1)N1c2ccccc2Sc2ccccc21 | 1.65%
17 | CCN(Cc1cccc(S(=O)(=O)O)c1)c1ccccc1 | -8.72%
18 | Cc1ccc(C(=O)C(=O)O)cc1C | 8.74%
19 | CC(C)C(=O)Nc1cccc(C(F)(F)F)c1 | 0.228%
20 | CCC(C)N (stereo not given) | -1.76%

Row | Structure (SMILES) | activity change, negative = inhibition
21 | NC(=O)NC(=O)Cc1ccccc1 | 3.85%
22 | CCC(=O)OCCC(C)CCC=C(C)C (stereo not given) | 6.73%
23 | Cc1nc(C)nc(N2C[C@@H](C)N(c3ccnc([C@@H](C)O)n3)[C@@H](C)C2)n1 | -10.4%
24 | C=C(C)C(=O)OCCCCCCOC(=O)C(=C)C | -6.8%
25 | COC(=O)CCC(=O)O | 24.5%
26 | Nc1cc(Cl)cc(S(=O)(=O)O)c1O | 2.93% [at 78.8 µM]
27 | Nc1cc(S(=O)(=O)O)ccc1S(=O)(=O)O | 2.16%
28 | CC1CCC(C(C)(C)S)C(=O)C1 (stereo not given) | 5.2%
29 | CCCCC(C)C(=O)O (stereo not given) | -2.83%
30 | CC(=O)OCC(=O)[C@@]1(O)[C@H](OC(C)=O)C[C@H]2[C@@H]3CCC4=CC(=O)C=C[C@]4(C)[C@@]3(F)[C@@H](O)C[C@@]21C | -13.3%
31 | O=C1OC(=O)c2ccccc21 | 12.7%
32 | c1ccc(CNc2ncnc3nc[nH]c23)cc1 | 5.47%
33 | Cc1cc(O)c2c(c1)C(=O)c1cccc(O)c1C2=O | 14.9%
34 | NC(Cc1c[nH]c2ccccc12)C(=O)O (stereo not given) | -6.46%
35 | COc1ccc(NS(=O)(=O)c2ccc(N)cc2)nn1 | 2.94%
36 | C/C=C(\C)C(=O)OCC/C=C\CC | 2.45%
37 | Cc1oc(=O)oc1CN1CCN(c2cc3c(cc2F)c(=O)c(C(=O)O)c2n3C(C)S2)CC1 (stereo not given) | 0.769%
38 | C=C(C)C(=O)OC1CC(C)CC(C)(C)C1 (stereo not given) | 2.37%
39 | CCCCCCCCC(=O)OCC | 9.7%
40 | CC(=O)/C=C/c1ccco1 | 7.35% [at 78.8 µM]
